We go through 38 molecules from the supplement of paper PMC12350171.

SMILES strings stand for the structures. Counter-ions that a name gives are not always drawn. Values without a mark were called inactive.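 How the source made its calls: active = AUC significantly below DMSO controls by Student t-fit with adjusted P under 0.01; inactive = not significantly reduced.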

The subject of this experiment is Haemophilus parainfluenzae. As to the kind of experiment: growth AUC normalised to DMSO control (fraction of control); higher = less growth inhibition, active = hit call of the paper. The note with it: 20 µM. An outline of the steps:
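Pathogens were passaged twice under anaerobic conditions, then inoculated into pre-reduced mGAM plates at a starting OD578 of 0.01, with compound at 20 μM and 1% DMSO, and sealed with breathable membranes. For Haemophilus parainfluenzae, the medium was supplemented with hemin and NAD. OD578 was read every hour for 24 h in three biological replicates. Growth-curve AUC was calculated by the trapezoidal rule up to the exponential-to-stationary transition and normalised to DMSO controls on the same plate.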
For `CCCSc1ccc2[nH]c(NC(=O)OC)nc2c1` [Albendazole], the “growth AUC normalised to DMSO control” value is 1.08.
Next, `NS(=O)(=O)c1cc2c(cc1Cl)N=C(CSCc1ccccc1)NS2(=O)=O` [Benzthiazide]: 0.987; `c1ccc2[nH]c(-c3cscn3)nc2c1` [Tiabendazole]: 1.06.
In the case of `CCCCC(CC)CN1CN(CC(CC)CCCC)CC(C)(N)C1` (stereo not drawn) [Hexetidine] it was 1.08; in that of `O=C(O)c1cc(=O)c2c(OCC(O)COc3cccc4oc(C(=O)O)cc(=O)c34)cccc2o1` [Cromolyn disodium salt], 1.01.
As for `CN(C)CCN(Cc1cccs1)c1ccccn1` [Methapyrilene hydrochloride], the “growth AUC normalised to DMSO control” value was 0.983.
`Cc1cccc(C)c1NC(=O)CN1CCN(CCCC(c2ccc(F)cc2)c2ccc(F)cc2)CC1` [Lidoflazine]: the “growth AUC normalised to DMSO control” value was 1.02.
In the case of `CCN(CC)C(=S)SSC(=S)N(CC)CC` [Disulfiram] it was 0.979.
In the case of `NC12CC3CC(CC(C3)C1)C2` [Adamantamine fumarate] it was 1.05; in that of `CCN1CCCC(OC(=O)C(c2ccccc2)c2ccccc2)C1` (stereo not drawn) [Piperidolate hydrochloride], 1.05.
In the case of `CN1[C@@H]2CC[C@H]1C[C@@H](OC(c1ccccc1)c1ccccc1)C2` [Benztropine mesylate] it was 1; in that of `CC(C)NC[C@H](O)COc1ccc(CC(N)=O)cc1` [(S,-) Atenolol], 1.01; in that of `CCCC1C(=O)N2C(N(C)C)=Nc3ccc(C)cc3N2C1=O` (stereo not drawn) [Azapropazone], 0.968.
On to `COc1ccccc1OCCNCC(O)COc1cccc2[nH]c3ccccc3c12` (stereo not drawn) [Carvedilol], for which the “growth AUC normalised to DMSO control” value was 0.963.
Next, `CN[C@@H]1[C@H](O[C@H]2[C@H](O[C@H]3[C@H](O)[C@@H](O)[C@H](NC(=N)N)[C@@H](O)[C@@H]3NC(=N)N)O[C@@H](C)[C@]2(O)CO)O[C@@H](CO)[C@H](O)[C@H]1O` [Dihydrostreptomycin sulfate]: 0.0409 (active); `CCOC(=O)C1=C(C)NC(C)=C(C(=O)OC)C1c1cccc(Cl)c1Cl` (stereo not drawn) [Felodipine]: 0.863.
For the molecule `C[C@]12CC[C@@H]3c4ccc(OS(=O)(=O)O)cc4CC[C@H]3[C@@H]1CCC2=O` [Estropipate piperazine salt], the “growth AUC normalised to DMSO control” value is 0.985.
Next, `CC(=O)Nc1ccc(OCC(O)CNC(C)C)cc1` (stereo not drawn) [Practolol]: 1.01; `c1cnc(N2CCN(Cc3ccc4c(c3)OCO4)CC2)nc1` [Piribedil]: 1.02.
In the case of `Nc1nc(O)c2ncn(CCC(CO)CO)c2n1` [Penciclovir] it was 0.944.
In the case of `N=C(N)NCC1COC2(CCCCC2)O1` (stereo not drawn) [Guanadrel sulfate] it was 0.967; in that of `Cc1ccnc(NS(=O)(=O)c2ccc(N)cc2)n1` [Sulfamerazine], 0.994; in that of `CN1C2CCCC1CC(NC(=O)c1nn(C)c3ccccc13)C2` (stereo not drawn) [Granisetron], 1.02.
In the case of `CNC(C)CCC=C(C)C` (stereo not drawn) [Isometheptene mucate], the “growth AUC normalised to DMSO control” value is 0.97.
In the case of `Nc1ccn([C@@H]2O[C@H](CO)[C@@H](O)[C@@H]2O)c(=O)n1` [Cytarabine] it was 0.999; in that of `C=C1C[C@H]2[C@@H]3C=C(C)C4=CC(=O)CC[C@]4(C)[C@H]3CC[C@]2(C)[C@@]1(OC(C)=O)C(C)=O` [Melengestrol acetate], 1.06.
Next, `CN(C)CCOC(=O)COc1ccc(Cl)cc1` [Meclofenoxate hydrochloride]: 0.896.
`CC(=O)Oc1ccccc1C(=O)Oc1ccccc1C(=O)O` [Acetylsalicylsalicylic acid]: the “growth AUC normalised to DMSO control” value was 0.885.
In the case of `CC[N+](C)(C)Cc1ccccc1Br` [Bretylium tosylate] it was 1.02; in that of `CC1(C)[C@@H](OC(=O)CCC(=O)O)CC[C@]2(C)[C@H]3C(=O)C=C4[C@@H]5C[C@@](C)(C(=O)O)CC[C@]5(C)CC[C@@]4(C)[C@]3(C)CC[C@@H]12` [Carbenoxolone disodium salt], 0.964; in that of `Nc1cc(-c2ccncc2)c[nH]c1=O` [Amrinone], 1.09.
Next, `CCn1nc(C(=O)O)c(=O)c2cc3c(cc21)OCO3` [Cinoxacin]: 0.294 (active).
With `Cc1c(Cl)cccc1Nc1ncccc1C(=O)O` [Clonixin lysinate], the “growth AUC normalised to DMSO control” value is 1.06.
Next, `CN(C)CCN(Cc1ccc(Cl)cc1)c1ccccn1` [Chloropyramine hydrochloride]: 1.03; `CC(C)NC[C@@H](O)COc1cccc2ccccc12` [(R) Propranolol hydrochloride]: 0.99.
Take `c1ccc(C2CN3CCSC3=N2)cc1` (stereo not drawn) [Tetramisole hydrochloride]: the “growth AUC normalised to DMSO control” value is 0.997.
Next, `CN(C)CCC=C1c2ccccc2C=Cc2ccccc21` [Cyclobenzaprine hydrochloride]: 0.893; `CCOc1nc2cccc(C(=O)O)c2n1Cc1ccc(-c2ccccc2-c2nnn[nH]2)cc1` [Candesartan]: 1.05.
